Data: PubChem BioAssay AID1981 (Southern Research Specialized Biocontainment Screening …, 2009)
The campaign covered roughly 2,200 compounds. About 480 (22%) were called active. No rule for the calls is given here. A selection follows. Potency and affinity values are given separately.

Test: S. Typhimurium GFP fluorescence dose response in modified counterscreen for PhoP regulon inhibitor project (AID 1981);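 also: 0% = induced DMSO wells and 100% = uninduced wells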
Details: 4 h; series mostly up to 150 µM; inhibition: at the top concentration

Row | SMILES | inhibition
1 | Cc1ccc(-n2ncc3c(N4CCN(c5ccccc5)CC4)ncnc32)c(C)c1 | 0.31% (inactive)
2 | O=C(CC1SC(=NCc2ccccc2)NC1=O)Nc1ccccc1 (stereo not drawn) | -21.5% (inactive)
3 | Cc1nn(C)c(C)c1S(=O)(=O)N1CCC(C(=O)NC2CCCCC2)CC1 | -14.5% (inactive)
4 | COc1cc(NC(=O)CSc2nnnn2Cc2ccc3c(c2)OCO3)cc(OC)c1 | 7.32% (inactive)
5 | Cc1ccc(N)cc1-n1c(C)ccc1C | -4.71% (inactive)
6 | CC(C)(C)c1ccc(C(=O)Nc2ccc(C=C(C#N)C#N)cc2)cc1 | -4.47% (inactive)
7 | COCCSc1ccccc1C(=O)NCC1CCCO1 (stereo not drawn) | 0.94% (inactive)
8 | Cn1c(NCc2cc(Br)ccc2O)nc2ccccc21 | -8.36% (inactive)
9 | O=S(=O)(Nc1ccc2c(c1)nc1n2CCN(Cc2ccccc2)C1)c1ccc(Cl)cc1 | 4.42% (inactive)
10 | C=CCn1c(SCc2c(C(=O)OC)sc(N)c2C(=O)OC)nnc1-c1ccc(Cl)cc1 | 3.35% (inactive)
11 | CCC(CC)C(=O)NCCc1ccc(OC)cc1 | -19.9% (inactive)
12 | O=C(Cn1cnc2ccccc2c1=O)NCc1ccco1 | -7.91% (inactive)
13 | CC(=O)NCCOc1c(C)cc(S(N)(=O)=O)cc1C | -20.7% (inactive)
14 | C=CCOc1ccc(CNc2nn[nH]n2)cc1 | -9.95% (inactive)
15 | COC(=O)Cc1c(C)nc2nc(NCc3ccc(Cl)cc3)[nH]n2c1=O | -1.93% (inactive)
16 | CN(C)C(=O)On1c(-c2ccccc2)nc2ccc(Cl)cc21 | -2.41% (inactive)
17 | CC(C)N(Cc1nc(-c2ccccc2)no1)C(=O)CN(C)S(=O)(=O)c1ccccc1 | -24.6% (inactive)

Row | SMILES | inhibition
18 | Cc1ccc(Nc2cc(C)nc3nc(C)nn23)cc1 | -1.42% (inactive)
19 | COc1ccc(Nc2nnc(SCc3cn4c(C)cccc4n3)s2)cc1 | 14.2% (inactive)
20 | CCOC(=O)N1CCN(S(=O)(=O)c2ccc(C(=O)NNc3nc4cc(C)cc(C)c4s3)cc2)CC1 | 37.6% (inactive)
21 | Cc1ccc(Nc2nc(Cl)nc(N(C)C#N)n2)cc1 | -6.75% (inactive)
22 | Cc1ncc(C23CC4CC(CC(C4)C2)C3)[nH]1 | 1.02% (inactive)
23 | CCN(CC)c1nc2n(c(=O)n1)CCO2 | -7.1% (inactive)
24 | COc1ccc2c(c1)cc1n2CCN2CCCN=C12 | -2.25% (inactive)
25 | C=CCSC1=Nc2sccc2C2=NC(=O)CN12 | 4.53% (inactive)
26 | COc1ccc(NC(=O)CSc2nccn2-c2ccccc2)cc1 | -10.3% (inactive)
27 | O=C(/C=C/c1ccc2c(c1)OCO2)N1CCN(c2ccccc2F)CC1 | -4.1% (inactive)
28 | OC(COCc1cccs1)CN1CCN(c2ccccn2)CC1 (stereo not drawn) | -9.12% (inactive)
29 | N#Cc1c(-c2ccco2)cc(-c2ccc(F)cc2)nc1N | 3.02% (inactive)
30 | CN1CCN(S(=O)(=O)c2ccc(N)cc2)CC1 | -0.53% (inactive)
31 | CC(C)(C)c1ccc(-c2n[nH]c(=S)n2/N=C/c2ccncc2)cc1 | -4.8% (inactive)
32 | CC(Cl)C(=O)NNc1cccc(Cl)n1 (stereo not drawn) | 1.81% (inactive)
33 | Cc1nc(N2CCN(Cc3ccc4c(c3)OCO4)CC2)nc2c1C(=O)CC(c1ccco1)C2 (stereo not drawn) | -18.7% (inactive)
